Of roughly 7,900 targets only a part is listed; those with a hit were picked by preference. About 0.6% of all pairs of compound and target were hits.
Tests used:
Assay in all cases: log2 fold change, soluble protein after heating vs DMSO (PISA); higher = thermal stabilisation; K562 cells, 10 uM, 30 min; active = over 0.2 and 3.5 SD of the protein, either way, in both replicates (recomputed)
[1] = compound: C#Cc1cccc(Nc2ncnc3cc(OCCOC)c(OCCOC)cc23)c1 [erlotinib]
Procedure, shortened: (§1)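 Soluble protein was quantified by TMTpro 16plex LC-MS/MS after channel sums were equalised. It was obtained as the supernatant after 21,000xg for 90 min from pooled aliquots of K562 cells (2×10^6 cells/mL, 10 μM compound, 30 min) heated for 3 min across 48°C-58°C and extracted in PBS with 0.5% NP-40 at 4°C. Thermal stability values are relative to control samples and come from duplicates. They are given as log2 fold changes.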

[2] = compound: C/C(=N\NC(=O)C1=CC(=CC=C1)S(=O)(=O)N2CCOCC2)/C3=C(C=CC(=C3)Cl)O
Procedure, shortened: as §1

[3] = compound: C1=CC(=C(C=C1Cl)C2=NC3=NC=CN=C3C(=N2)NC4=CC=NC=C4)F
Procedure, shortened: as §1

[4] = compound: C1=CC(=CC=C1C2=NC3=C(N2)C=C(C=C3)C(=O)N)OC4=CC=C(C=C4)Cl
Procedure, shortened: as §1

[5] = compound: C1=CC2=C(C=CC(=C2)/C=C\3/C(=O)NC(=NCC4=CC=CS4)S3)N=C1
Procedure, shortened: as §1

[6] = compound: C1=CC2=NC=CN=C2C=C1/C=C/3\C(=O)NC(=O)S3
Procedure, shortened: as §1

[7] = compound: C1=CC=C2C(=C1)C3=NNC4=CC=CC(=C43)C2=O
Procedure, shortened: as §1

[8] = compound: C1CCN(C1)C(=O)NC2=CC=CC(=C2)NC3=NC=C(C(=N3)NCCC4=CN=CN4)Br
Procedure, shortened: as §1

[9] = compound: C1CN(CCC1(CC2=CC=C(C=C2)Cl)N)C3=NC=NC4=C3C=CN4
Procedure, shortened: as §1

[10] = compound: C=CC(=O)N1CCC[C@@H](n2nc(-c3ccc(Oc4ccccc4)cc3)c3c(N)ncnc32)C1 [ibrutinib]
Procedure, shortened: as §1

[11] = compound: CC(=O)c1cnc2ccc(-c3cc(Cl)c(O)c(Cl)c3)nc2c1N[C@H]1CC[C@H](CN(C)C)CC1
Procedure, shortened: as §1

[12] = compound: CC(C)(O)CC(=O)NCCn1ccc2ncnc(Nc3ccc(Oc4cccc(C(F)(F)F)c4)c(Cl)c3)c21
Procedure, shortened: as §1

[13] = compound: CC(C)C1=C2N=C(C=C(N2N=C1)NCC3=CC=CC=C3)NCCCCCCN
Procedure, shortened: as §1

[14] = compound: CC1=C(C(CC(=O)N1)C2=CC=C(C=C2)C(F)(F)F)C(=O)NC3=C(C=C4C(=C3)C=NN4)F
Procedure, shortened: as §1

[15] = compound: CC1=C(C2=C(C=C1)C(=O)C3=CC=CC=C3N2CCCN)C
Procedure, shortened: as §1

[16] = compound: C1=CC=C(C=C1)C2=NC(=C(N2)C3=CC=NC=C3)C4=CC(=C(C=C4)Cl)O
Procedure, shortened: as §1

[17] = compound: C1COCCN1CCN2C3=CC=CC=C3N=C2NC(=O)C4=CC(=CC=C4)[N+](=O)[O-] [IRAK-1-4 Inhibitor I]
Procedure, shortened: as §1

[18] = compound: CC(C)(C)Cn1c(N)nc2ccc(-c3[nH]c(C(C)(C)C)nc3-c3ccc(F)cc3)nc21 [ralimetinib]
Procedure, shortened: as §1

[19] = compound: CC(C)C[C@@H](C=O)NC(=O)[C@H](CC(C)C)NC(=O)[C@H](CC(C)C)NC(=O)OCc1ccccc1
Procedure, shortened: as §1

[20] = compound: CC(C)N(C[C@H]1O[C@@H](n2cnc3c(N)ncnc32)[C@H](O)[C@@H]1O)[C@H]1C[C@@H](CCc2nc3cc(C(C)(C)C)ccc3[nH]2)C1 [pinometostat]
Procedure, shortened: as §1

Measured: log2 fold change

SH3PXD2B (UniProt A1X283)
Sequence of UniProt A1X283 (A1X283 whole entry, looked up): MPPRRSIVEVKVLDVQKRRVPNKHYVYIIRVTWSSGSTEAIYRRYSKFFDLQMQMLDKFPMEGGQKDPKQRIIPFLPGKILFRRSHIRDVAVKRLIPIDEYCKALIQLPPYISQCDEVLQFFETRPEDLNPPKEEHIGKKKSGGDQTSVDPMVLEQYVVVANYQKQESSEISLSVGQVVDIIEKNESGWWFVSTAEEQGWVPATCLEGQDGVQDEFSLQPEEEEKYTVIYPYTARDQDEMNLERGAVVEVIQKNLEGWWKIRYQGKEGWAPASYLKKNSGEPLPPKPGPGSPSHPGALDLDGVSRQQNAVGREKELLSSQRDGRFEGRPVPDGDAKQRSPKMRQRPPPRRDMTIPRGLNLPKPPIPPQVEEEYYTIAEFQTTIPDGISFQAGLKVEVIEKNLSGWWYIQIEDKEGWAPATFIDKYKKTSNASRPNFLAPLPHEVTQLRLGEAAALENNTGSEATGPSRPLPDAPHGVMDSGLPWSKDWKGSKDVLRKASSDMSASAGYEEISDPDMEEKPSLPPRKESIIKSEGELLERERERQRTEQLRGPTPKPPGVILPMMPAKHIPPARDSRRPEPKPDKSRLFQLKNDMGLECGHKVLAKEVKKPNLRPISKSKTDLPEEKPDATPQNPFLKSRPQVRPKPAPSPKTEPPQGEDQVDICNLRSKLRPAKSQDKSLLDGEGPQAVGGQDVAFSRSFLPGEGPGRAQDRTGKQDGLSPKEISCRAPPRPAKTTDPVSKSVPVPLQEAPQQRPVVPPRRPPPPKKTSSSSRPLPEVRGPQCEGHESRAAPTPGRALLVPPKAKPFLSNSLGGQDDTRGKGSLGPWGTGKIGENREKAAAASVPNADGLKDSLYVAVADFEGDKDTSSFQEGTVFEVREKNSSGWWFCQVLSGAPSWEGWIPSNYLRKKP
inactive: [1] 0 | [2] -0.036 | [3] -0.013 | [4] -0.153 | [5] 0.04 | [6] -0.012 | [7] 0.04 | [8] -0.034 | [9] 0.132 | [10] -0.115 | [11] -0.005 | [12] 0.035 | [13] 0.075 | [14] -0.054 | [15] 0.027

RNF41 (UniProt Q9H4P4)
inactive: [2] 0.043 | [5] -0.074 | [6] -0.146 | [7] -0.002 | [10] -0.104 | [11] 0.082

SIK3 (UniProt H0Y4E8)
inactive: [1] -0.074 | [2] 0.045 | [4] 0.094 | [5] 0.074 | [16] -0.163 | [7] -0.099 | [8] 0.051 | [9] 0.15 | [17] 0.043 | [18] 0.135 | [13] 0.186 | [19] -0.167 | [20] -0.036 | [14] 0.179 | [15] -0.124
active: [11] -0.425

RALGPS2 (UniProt Q86X27)
Sequence of UniProt Q86X27 (Q86X27 whole entry, looked up): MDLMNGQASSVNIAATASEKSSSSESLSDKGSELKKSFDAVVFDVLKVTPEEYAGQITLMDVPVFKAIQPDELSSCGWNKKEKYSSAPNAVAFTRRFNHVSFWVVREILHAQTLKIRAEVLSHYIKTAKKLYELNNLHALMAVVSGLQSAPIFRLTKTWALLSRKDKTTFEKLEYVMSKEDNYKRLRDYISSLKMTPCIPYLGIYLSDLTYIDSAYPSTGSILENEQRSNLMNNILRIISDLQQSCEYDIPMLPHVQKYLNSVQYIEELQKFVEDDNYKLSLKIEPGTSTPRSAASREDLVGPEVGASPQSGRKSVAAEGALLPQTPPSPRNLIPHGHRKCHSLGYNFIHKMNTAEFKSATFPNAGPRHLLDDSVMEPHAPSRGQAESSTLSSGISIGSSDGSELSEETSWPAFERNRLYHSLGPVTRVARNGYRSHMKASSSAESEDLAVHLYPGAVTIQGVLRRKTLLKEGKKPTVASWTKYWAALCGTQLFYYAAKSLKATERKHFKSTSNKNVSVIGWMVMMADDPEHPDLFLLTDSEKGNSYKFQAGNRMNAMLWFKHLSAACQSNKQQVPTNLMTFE
inactive: [1] -0.43 | [2] -0.07 | [3] -0.321 | [4] 0.037 | [5] -0.079 | [6] 0.111 | [7] -0.012 | [8] -0.06 | [9] 0.154 | [17] -0.249 | [10] 0.061 | [11] -0.045 | [12] 0.051 | [13] 0.141 | [20] 0.397 | [15] 0.029

RPS19 (UniProt M0R2L9)
inactive: [2] -0.054 | [5] -0.246 | [7] 0.732 | [8] 0.522 | [9] -0.095 | [11] -0.083 | [14] 0.538 | [15] -0.177

SAP30 (UniProt O75446)
Sequence of UniProt O75446 (O75446 whole entry, looked up): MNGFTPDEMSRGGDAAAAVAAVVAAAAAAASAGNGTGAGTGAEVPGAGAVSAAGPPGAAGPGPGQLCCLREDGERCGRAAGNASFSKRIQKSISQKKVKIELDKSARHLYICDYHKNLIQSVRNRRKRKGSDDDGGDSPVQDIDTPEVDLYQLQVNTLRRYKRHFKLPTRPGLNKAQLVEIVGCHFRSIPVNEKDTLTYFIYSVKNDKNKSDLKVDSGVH
inactive: [1] -0.04 | [2] 0.061 | [3] -0.069 | [4] -0.027 | [5] 0.018 | [7] -0.13 | [17] 0.018 | [11] 0.085 | [12] 0.151 | [13] 0.111 | [20] 0.111 | [14] 0.041

RICTOR isoform 3 (UniProt Q6R327)
active: [11] 0.866
inactive: [1] 0.116 | [2] 0.025 | [3] -0.067 | [4] 0.36 | [5] -0.031 | [7] -0.136 | [8] 0.054 | [9] -0.001 | [12] -0.084 | [13] -0.584 | [14] 0.07 | [15] -0.223

SDC3 (UniProt O75056)
inactive: [2] -0.135 | [3] -0.015 | [5] 0.05 | [7] -0.157 | [8] -0.139 | [9] 0.203 | [11] 0.089 | [12] -0.006 | [14] 0.042 | [15] -0.036

RAD50, A0A494C0Y7
inactive: [2] -0.029 | [5] 0.049 | [6] -0.077 | [16] -0.111 | [7] 0.048 | [8] -0.033 | [9] 0.143 | [17] 0.015 | [10] 0.072 | [11] -0.037 | [18] -0.085 | [19] 0.196 | [20] 0.015 | [15] 0.051

SDCBP isoform 2 (UniProt O00560)
inactive: [1] 0.157 | [3] 0.007 | [4] 0.159 | [6] 0.009 | [16] -0.299 | [8] 0.249 | [9] 0.096 | [10] 0 | [18] 0.06 | [12] 0.008 | [13] -0.444 | [19] 0.13 | [14] -0.29 | [15] 0.033

SH2D1B (UniProt O14796)
inactive: [1] -0.294 | [2] -0.059 | [3] -0.218 | [4] -0.098 | [5] 0.057 | [16] -0.228 | [7] -0.406 | [8] -0.036 | [9] 0.028 | [17] 0.202 | [18] 0.042 | [12] -0.052 | [13] 0.095 | [19] 0.005 | [20] 0.027 | [14] 0.106 | [15] -0.004
active: [11] -1.57

RPS6KA5 (UniProt O75582)
inactive: [1] 0.239 | [3] -0.079 | [4] -0.234 | [16] -0.091 | [17] 0.071 | [18] -0.11 | [12] -0.042 | [13] -0.218 | [19] 0.069 | [20] -0.431

RPS6KA3 (UniProt P51812)
active: [7] -0.345 | [18] -0.359
inactive: [1] -0.024 | [2] 0.08 | [3] 0.018 | [4] 0.072 | [6] 0.061 | [16] -0.043 | [8] -0.085 | [9] -0.017 | [17] 0.03 | [10] -0.048 | [11] -0.194 | [12] -0.061 | [13] -0.076 | [19] 0.121 | [20] 0.011 | [14] 0.01 | [15] 0.001

RNF26 (UniProt Q9BY78)
inactive: [6] -0.08 | [16] -0.073 | [10] -0.033 | [18] 0.095 | [19] 0.281

SLC12A5 (UniProt Q9H2X9)
Sequence of UniProt Q9H2X9 (Q9H2X9 whole entry, looked up): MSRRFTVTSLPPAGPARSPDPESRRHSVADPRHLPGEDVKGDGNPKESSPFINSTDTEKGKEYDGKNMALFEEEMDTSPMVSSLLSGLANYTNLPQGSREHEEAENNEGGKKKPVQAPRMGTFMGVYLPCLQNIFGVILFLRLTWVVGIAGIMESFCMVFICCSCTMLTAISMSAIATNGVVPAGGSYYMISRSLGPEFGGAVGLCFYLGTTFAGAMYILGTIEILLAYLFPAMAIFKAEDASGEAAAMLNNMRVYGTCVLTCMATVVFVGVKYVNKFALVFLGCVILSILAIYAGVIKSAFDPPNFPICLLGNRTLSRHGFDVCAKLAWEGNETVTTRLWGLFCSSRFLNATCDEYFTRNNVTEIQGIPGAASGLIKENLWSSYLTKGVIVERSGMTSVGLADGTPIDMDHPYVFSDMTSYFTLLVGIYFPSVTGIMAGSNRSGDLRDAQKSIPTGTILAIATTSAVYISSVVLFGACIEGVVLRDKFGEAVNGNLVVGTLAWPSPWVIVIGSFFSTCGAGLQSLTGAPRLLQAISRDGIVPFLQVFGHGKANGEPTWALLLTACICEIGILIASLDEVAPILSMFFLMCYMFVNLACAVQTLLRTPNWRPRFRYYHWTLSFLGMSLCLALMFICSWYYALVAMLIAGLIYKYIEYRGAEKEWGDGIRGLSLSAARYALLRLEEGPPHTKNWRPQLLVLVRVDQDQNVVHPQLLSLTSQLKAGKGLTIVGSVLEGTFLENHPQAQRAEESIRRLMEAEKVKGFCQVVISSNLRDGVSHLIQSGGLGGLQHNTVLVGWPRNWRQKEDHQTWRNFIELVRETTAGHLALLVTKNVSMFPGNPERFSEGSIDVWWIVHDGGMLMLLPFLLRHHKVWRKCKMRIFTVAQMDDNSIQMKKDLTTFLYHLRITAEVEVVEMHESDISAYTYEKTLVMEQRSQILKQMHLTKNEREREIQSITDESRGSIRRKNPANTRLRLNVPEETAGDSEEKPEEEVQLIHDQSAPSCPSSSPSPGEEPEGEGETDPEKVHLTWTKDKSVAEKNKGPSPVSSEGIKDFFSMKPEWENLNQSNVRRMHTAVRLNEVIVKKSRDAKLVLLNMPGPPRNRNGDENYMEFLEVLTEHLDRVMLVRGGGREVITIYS
inactive: [1] 0.036 | [2] 0.054 | [4] 0.034 | [5] 0.098 | [6] -0.021 | [7] -0.138 | [8] 0.038 | [9] 0.103 | [17] -0.024 | [10] -0.006 | [11] -0.101 | [12] 0.14 | [13] 0.052 | [20] -0.113 | [15] 0.047
active: [3] -0.49

SAMD4B (UniProt Q5PRF9)
inactive: [1] -0.117 | [3] -0.17 | [4] -0.13 | [6] 0.124 | [16] -0.135 | [8] 0.037 | [9] 0.045 | [17] 0.007 | [10] -0.024 | [18] 0.053 | [12] 0.133 | [13] 0.142 | [19] 0.04 | [20] 0.051 | [14] 0.05 | [15] 0.039

SEMG2 (UniProt Q02383)
inactive: [2] 1.75 | [3] 0.047 | [5] 0.237 | [6] -0.042 | [8] -0.071 | [9] 0.06 | [10] -0.031 | [11] -0.148 | [12] -0.011 | [14] -0.031 | [15] 0.049
active: [7] -0.562

RNF220 isoform 3 (UniProt Q5VTB9)
inactive: [1] -0.109 | [2] -0.021 | [4] 0.229 | [5] -0.05 | [7] -0.055 | [11] 0.086 | [13] 0.056

S100A10 (UniProt P60903)
inactive: [2] 0.122 | [5] 0.194 | [6] 0.052 | [7] -0.096 | [8] -0.042 | [9] -0.013 | [10] 0.605 | [11] -0.345 | [14] -0.06 | [15] 0.522

RPS3A (UniProt D6R9B6)
inactive: [2] -0.359 | [5] 0.198 | [7] -0.243 | [8] 0.303 | [9] 0.034 | [11] -0.124 | [15] -0.363

RCOR3 isoform 3 (UniProt Q9P2K3)
inactive: [1] 0.116 | [2] 0.084 | [4] -0.008 | [5] 0.022 | [6] -0.01 | [16] -0.011 | [7] 0.018 | [8] -0.003 | [9] 0.057 | [17] 0.009 | [10] -0.053 | [11] -0.188 | [18] 0.017 | [13] -0.048 | [19] 0.062 | [20] -0.038 | [14] 0.011 | [15] -0.035

RUFY3 isoform 3 (UniProt Q7L099)
Sequence of UniProt Q7L099 (Q7L099 whole entry, looked up): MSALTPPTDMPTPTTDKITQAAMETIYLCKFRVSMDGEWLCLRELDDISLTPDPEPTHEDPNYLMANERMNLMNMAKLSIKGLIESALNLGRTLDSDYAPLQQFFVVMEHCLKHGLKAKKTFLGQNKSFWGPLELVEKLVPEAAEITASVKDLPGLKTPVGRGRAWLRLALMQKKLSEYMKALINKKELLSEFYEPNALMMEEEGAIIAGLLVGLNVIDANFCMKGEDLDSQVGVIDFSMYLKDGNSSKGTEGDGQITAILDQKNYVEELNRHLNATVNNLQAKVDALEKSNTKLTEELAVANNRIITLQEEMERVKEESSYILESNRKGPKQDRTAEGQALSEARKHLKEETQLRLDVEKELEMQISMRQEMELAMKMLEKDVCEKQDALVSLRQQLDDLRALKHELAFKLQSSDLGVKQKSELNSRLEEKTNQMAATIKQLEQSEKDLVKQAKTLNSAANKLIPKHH
inactive: [1] 0.019 | [2] 0.012 | [4] -0.03 | [5] -0.028 | [16] 0.011 | [7] 0.065 | [8] -0.075 | [9] -0.07 | [17] -0.008 | [11] 0.023 | [18] 0.196 | [13] -0.098 | [19] -0.054 | [20] 0.035 | [14] -0.123 | [15] 0.044

RBM26 isoform 3 (UniProt Q5T8P6)
Sequence of UniProt Q5T8P6 (Q5T8P6 whole entry, looked up): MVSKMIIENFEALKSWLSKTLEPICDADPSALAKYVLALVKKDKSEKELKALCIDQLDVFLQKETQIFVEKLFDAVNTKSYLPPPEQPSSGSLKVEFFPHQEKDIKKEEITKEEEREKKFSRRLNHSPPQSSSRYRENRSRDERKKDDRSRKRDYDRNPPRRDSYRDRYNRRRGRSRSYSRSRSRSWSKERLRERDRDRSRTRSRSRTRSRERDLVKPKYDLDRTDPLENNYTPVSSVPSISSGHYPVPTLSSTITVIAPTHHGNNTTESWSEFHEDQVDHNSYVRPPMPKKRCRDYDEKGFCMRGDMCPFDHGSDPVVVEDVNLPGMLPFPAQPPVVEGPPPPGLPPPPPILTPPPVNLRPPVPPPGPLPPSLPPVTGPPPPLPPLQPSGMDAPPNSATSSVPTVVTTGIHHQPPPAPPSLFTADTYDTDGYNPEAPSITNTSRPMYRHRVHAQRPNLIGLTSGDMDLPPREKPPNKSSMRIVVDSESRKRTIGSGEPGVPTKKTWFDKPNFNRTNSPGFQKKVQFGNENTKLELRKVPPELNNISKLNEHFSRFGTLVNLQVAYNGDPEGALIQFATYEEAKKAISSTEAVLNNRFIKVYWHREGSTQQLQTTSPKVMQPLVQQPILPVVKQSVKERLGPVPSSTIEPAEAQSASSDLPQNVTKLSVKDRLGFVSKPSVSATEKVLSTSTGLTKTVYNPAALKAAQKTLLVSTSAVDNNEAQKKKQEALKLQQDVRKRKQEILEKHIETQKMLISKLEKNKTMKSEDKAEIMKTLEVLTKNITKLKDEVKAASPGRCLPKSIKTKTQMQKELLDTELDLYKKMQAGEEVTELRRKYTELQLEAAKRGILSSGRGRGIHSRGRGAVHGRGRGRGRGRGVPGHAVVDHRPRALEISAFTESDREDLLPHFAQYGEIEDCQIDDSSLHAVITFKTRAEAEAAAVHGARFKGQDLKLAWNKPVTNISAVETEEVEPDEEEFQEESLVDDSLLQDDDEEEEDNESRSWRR
inactive: [2] 0.22 | [5] -0.079 | [7] -0.149 | [11] -0.528

SCLT1 (UniProt Q96NL6)
Sequence of UniProt Q96NL6 (Q96NL6 whole entry, looked up): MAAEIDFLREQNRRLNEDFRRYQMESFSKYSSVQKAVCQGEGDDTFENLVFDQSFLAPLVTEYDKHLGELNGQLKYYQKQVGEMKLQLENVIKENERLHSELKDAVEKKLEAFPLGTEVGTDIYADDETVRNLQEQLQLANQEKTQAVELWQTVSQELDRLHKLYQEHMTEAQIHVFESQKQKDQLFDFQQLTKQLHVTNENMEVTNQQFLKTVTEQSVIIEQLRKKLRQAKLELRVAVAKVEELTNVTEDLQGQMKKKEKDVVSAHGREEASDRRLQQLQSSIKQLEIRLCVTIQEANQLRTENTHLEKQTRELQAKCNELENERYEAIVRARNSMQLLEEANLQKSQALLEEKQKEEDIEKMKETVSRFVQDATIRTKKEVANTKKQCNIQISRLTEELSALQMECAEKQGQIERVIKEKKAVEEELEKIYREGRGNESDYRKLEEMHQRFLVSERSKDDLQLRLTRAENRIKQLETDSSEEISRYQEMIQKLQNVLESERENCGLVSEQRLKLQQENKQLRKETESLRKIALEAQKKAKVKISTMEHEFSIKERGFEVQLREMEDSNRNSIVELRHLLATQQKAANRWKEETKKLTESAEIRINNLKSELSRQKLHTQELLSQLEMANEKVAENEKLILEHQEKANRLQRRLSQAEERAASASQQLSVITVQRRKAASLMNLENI
inactive: [6] -0.002 | [8] -0.088 | [9] 0.051 | [17] -0.046 | [10] -0.049 | [20] 0.005 | [14] -0.118 | [15] 0.129

RNF185 (UniProt Q96GF1)
inactive: [1] -0.054 | [2] -0.006 | [4] 0.009 | [5] 0.136 | [6] 0.026 | [16] 0.133 | [7] -0.007 | [8] 0.457 | [9] -0.031 | [10] 0.045 | [11] 0.087 | [18] -0.04 | [13] -0.011 | [19] -0.003 | [14] 0.006 | [15] 0.276

RBM6 (UniProt P78332)
inactive: [2] 0.019 | [5] 0.036 | [7] -0.1 | [8] 0.048 | [9] 0.018 | [17] 0.146 | [11] -0.208 | [20] -0.09 | [14] -0.19 | [15] -0.16

— the supplement of paper PMC10849652
